Test results taken from PubChem BioAssay (EPA / NIEHS).
Activity calls are given as the source filed them. The calls were made as follows: active = hit-call score of the fitted dose curve at least 0.9, where 1 is the maximum; inactive = score below 0.9.

System: not listed separately
Experiment: ATG_GLI_CIS: Attagene CIS-FACTORIAL HepG2 Assay for human Zinc Finger Protein GLI1 (AID 2282945)
Conditions: HepG2, Attagene cis-factorial reporter mRNA, GLI element; actives raise or lower the signal
Summary of the method: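 HepG2 cells transiently transfected with cis-promoter multiplexed reporter units report endogenous transcription factor activity. After 24 h chemical exposure, reporter mRNA was quantified by RT-PCR, 6-FAM labelling, HpaI digestion and capillary electrophoresis, with bidirectional fitting against DMSO.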

Row | Compound | outcome | AC50
1 | c1ccc2c(c1)sc1ccccc12 | inactive | –
2 | Nc1ccc(Cl)cc1 | inactive | –
3 | Nc1ccc2ccccc2c1 | inactive | –
4 | Nc1ccc([N+](=O)[O-])cc1Cl | inactive | –
5 | CCOP(=S)(OCC)SCSCC | inactive | –
6 | CCOP(=S)(S)OCC | inactive | –
7 | OCC(F)(F)OC(F)(F)C(F)(F)OC(F)(F)C(F)(F)OC(F)(F)F | inactive | –
8 | O=C(O)C(F)(F)C(F)(F)C(=O)O | inactive | –
9 | Cc1cc(C)c(C(=O)P(=O)(c2ccccc2)c2ccccc2)c(C)c1 | – | 60 µM (active)
10 | CC(C)(C)OOC(C)(C)C | inactive | –
11 | Cn1[nH]nnc1=S | inactive | –
12 | CCOP(=S)(Oc1ccc([N+](=O)[O-])cc1)c1ccccc1 (stereo not drawn) | inactive | –
13 | FC(F)(F)C(F)(C(F)(F)F)C(F)(F)C(F)(F)CC1CO1 (stereo not drawn) | inactive | –
14 | CCOC(=O)c1ccccc1N | inactive | –
15 | Oc1ccccc1Br | inactive | –
16 | CCOc1ccc(C(C)(C)COCc2cccc(Oc3ccccc3)c2)cc1 | inactive | –
17 | CCCCc1ccccc1 | inactive | –
18 | CC1=C(C(=O)Nc2ccccc2)S(=O)(=O)CCO1 | inactive | –
19 | ClC(Cl)=C(c1ccc(Cl)cc1)c1ccccc1Cl | inactive | –
20 | CCCCC(CC)COC(=O)c1c(Br)c(Br)c(Br)c(Br)c1C(=O)OCC(CC)CCCC (stereo not drawn) | inactive | –

Row | Compound | outcome | AC50
21 | OCC(F)(F)OC(F)(F)C(F)(F)OC(F)(F)C(F)(F)OC(F)(F)CO | inactive | –
22 | COP(=O)(O)OC | inactive | –
23 | Clc1ccc(Oc2ccccc2)cc1 | inactive | –
24 | N#Cc1ccc(O)cc1 | inactive | –
25 | O=C(O)C1C(C(=O)O)C2(Cl)C(Cl)=C(Cl)C1(Cl)C2(Cl)Cl (stereo not drawn) | inactive | –
26 | CC(O)C#N (stereo not drawn) | inactive | –
27 | CCN(CC)c1ccccc1 | inactive | –
28 | CC(C)Nc1ccc(Nc2ccccc2)cc1 | inactive | –
29 | OCC1CO1 (stereo not drawn) | inactive | –
30 | CCCCC(CC)COP(=O)(Oc1ccccc1)Oc1ccccc1 (stereo not drawn) | – | 100 µM (active)
31 | CCCCCCCc1ccc(O)cc1 | inactive | –
32 | ClC(Cl)c1ccccc1 | inactive | –
33 | COP(N)(=S)OC | inactive | –
34 | CCCCN(CCCC)N=O | inactive | –
35 | CC(C)(C)N(NC(=O)c1ccc(Cl)cc1)C(=O)c1ccccc1 | inactive | –
36 | c1ccc2c(c1)Nc1ccccc1S2 | inactive | –
37 | O=P(Oc1ccccc1)(Oc1ccccc1)Oc1ccccc1 | – | 53.3 µM (active)
38 | CCNc1nc(Cl)nc(NC(C)(C)C)n1 | inactive | –
39 | O=NN1CCCC1 | inactive | –

Target: Bile acid receptor (Homo sapiens) (UniProt Q96RI1)
Sequence (Q96RI1 whole entry, looked up): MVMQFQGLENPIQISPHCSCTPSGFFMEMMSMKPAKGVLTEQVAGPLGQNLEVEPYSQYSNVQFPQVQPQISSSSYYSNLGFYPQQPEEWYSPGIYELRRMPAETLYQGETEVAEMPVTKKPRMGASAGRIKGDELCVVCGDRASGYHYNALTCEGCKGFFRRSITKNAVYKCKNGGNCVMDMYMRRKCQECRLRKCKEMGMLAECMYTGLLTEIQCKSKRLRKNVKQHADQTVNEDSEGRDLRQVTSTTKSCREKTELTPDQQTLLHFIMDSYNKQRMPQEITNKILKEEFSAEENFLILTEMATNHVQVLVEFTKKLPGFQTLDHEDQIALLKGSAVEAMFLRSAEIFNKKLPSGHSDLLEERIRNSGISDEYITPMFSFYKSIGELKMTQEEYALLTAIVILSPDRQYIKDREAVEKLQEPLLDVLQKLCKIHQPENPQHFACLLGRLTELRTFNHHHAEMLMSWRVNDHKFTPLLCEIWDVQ
Experiment: ATG_IR1_CIS: Attagene CIS-FACTORIAL HepG2 Assay for human Nuclear Receptor Subfamily 1 Group H Member 4 (NR1H4), IR1 submotif (AID 2282946)
Conditions: IR1 reporter transcription, actives raise or lower the signal
Summary of the method: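 Readout: reporter transcript levels by RT-PCR with fluorescent capillary electrophoresis, from HepG2 cells transiently transfected with multiplexed cis-regulated reporters and dosed 24 h. Gain- or loss-of-signal fitted versus DMSO negative control.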

Row | Compound | outcome | AC50
40 | c1ccc2c(c1)sc1ccccc12 | inactive | –
41 | Nc1ccc([N+](=O)[O-])cc1Cl | inactive | –
42 | CCOP(=S)(OCC)SCSCC | inactive | –
43 | CCOP(=S)(S)OCC | inactive | –
44 | OCC(F)(F)OC(F)(F)C(F)(F)OC(F)(F)C(F)(F)OC(F)(F)F | inactive | –
45 | O=C(O)C(F)(F)C(F)(F)C(=O)O | inactive | –
46 | Cc1cc(C)c(C(=O)P(=O)(c2ccccc2)c2ccccc2)c(C)c1 | – | 12.8 µM (active)
47 | CC(C)(C)OOC(C)(C)C | inactive | –
48 | Cn1[nH]nnc1=S | inactive | –
49 | FC(F)(F)C(F)(C(F)(F)F)C(F)(F)C(F)(F)CC1CO1 (stereo not drawn) | inactive | –
50 | CCOC(=O)c1ccccc1N | inactive | –
51 | Oc1ccccc1Br | inactive | –
52 | CCOc1ccc(C(C)(C)COCc2cccc(Oc3ccccc3)c2)cc1 | inactive | –
53 | CCCCc1ccccc1 | inactive | –
54 | CC1=C(C(=O)Nc2ccccc2)S(=O)(=O)CCO1 | – | 58.6 µM (active)
55 | ClC(Cl)=C(c1ccc(Cl)cc1)c1ccccc1Cl | – | 43.7 µM (active)
56 | CCCCC(CC)COC(=O)c1c(Br)c(Br)c(Br)c(Br)c1C(=O)OCC(CC)CCCC (stereo not drawn) | inactive | –

Row | Compound | outcome | AC50
57 | OCC(F)(F)OC(F)(F)C(F)(F)OC(F)(F)C(F)(F)OC(F)(F)CO | inactive | –
58 | COP(=O)(O)OC | inactive | –
59 | Clc1ccc(Oc2ccccc2)cc1 | inactive | –
60 | N#Cc1ccc(O)cc1 | inactive | –
61 | O=C(O)C1C(C(=O)O)C2(Cl)C(Cl)=C(Cl)C1(Cl)C2(Cl)Cl (stereo not drawn) | inactive | –
62 | CC(O)C#N (stereo not drawn) | inactive | –
63 | CCN(CC)c1ccccc1 | inactive | –
64 | CC(C)Nc1ccc(Nc2ccccc2)cc1 | inactive | –
65 | OCC1CO1 (stereo not drawn) | inactive | –
66 | CCCCC(CC)COP(=O)(Oc1ccccc1)Oc1ccccc1 (stereo not drawn) | – | 25.6 µM (active)
67 | COP(N)(=S)OC | inactive | –
68 | CCCCN(CCCC)N=O | inactive | –
69 | CC(C)(C)N(NC(=O)c1ccc(Cl)cc1)C(=O)c1ccccc1 | inactive | –
70 | O=P(Oc1ccccc1)(Oc1ccccc1)Oc1ccccc1 | – | 26.6 µM (active)
71 | CCNc1nc(Cl)nc(NC(C)(C)C)n1 | inactive | –
72 | O=NN1CCCC1 | inactive | –

System: not listed separately
Experiment: ATG_GRE_CIS: Attagene CIS-FACTORIAL HepG2 Assay for human Glucocorticoid Response Elements (GRE) (AID 2282947)
Conditions: HepG2 GRE cis-reporter, Attagene multiplex mRNA; actives raise or lower the signal
Summary of the method: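 Cells (HepG2) bearing transfected cis-promoter reporter transcription units were treated with chemical for 24 hours. Reporter mRNA was measured via RT-PCR with capillary electrophoresis, and activity was fitted in both directions relative to DMSO.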

Row | Compound | outcome | AC50
73 | c1ccc2c(c1)sc1ccccc12 | inactive | –
74 | Nc1ccc(Cl)cc1 | inactive | –
75 | Nc1ccc([N+](=O)[O-])cc1Cl | inactive | –
76 | CCOP(=S)(OCC)SCSCC | inactive | –
77 | CCOP(=S)(S)OCC | inactive | –
78 | OCC(F)(F)OC(F)(F)C(F)(F)OC(F)(F)C(F)(F)OC(F)(F)F | inactive | –
79 | O=C(O)C(F)(F)C(F)(F)C(=O)O | inactive | –
80 | Cc1cc(C)c(C(=O)P(=O)(c2ccccc2)c2ccccc2)c(C)c1 | – | 57.7 µM (active)
81 | CC(C)(C)OOC(C)(C)C | inactive | –
82 | Cn1[nH]nnc1=S | inactive | –
83 | FC(F)(F)C(F)(C(F)(F)F)C(F)(F)C(F)(F)CC1CO1 (stereo not drawn) | inactive | –
84 | CCOC(=O)c1ccccc1N | inactive | –
85 | Oc1ccccc1Br | inactive | –
86 | CCOc1ccc(C(C)(C)COCc2cccc(Oc3ccccc3)c2)cc1 | inactive | –
87 | CCCCc1ccccc1 | inactive | –
88 | CC1=C(C(=O)Nc2ccccc2)S(=O)(=O)CCO1 | inactive | –
89 | ClC(Cl)=C(c1ccc(Cl)cc1)c1ccccc1Cl | – | 124 µM (active)
90 | CCCCC(CC)COC(=O)c1c(Br)c(Br)c(Br)c(Br)c1C(=O)OCC(CC)CCCC (stereo not drawn) | inactive | –

Row | Compound | outcome | AC50
91 | OCC(F)(F)OC(F)(F)C(F)(F)OC(F)(F)C(F)(F)OC(F)(F)CO | inactive | –
92 | COP(=O)(O)OC | inactive | –
93 | Clc1ccc(Oc2ccccc2)cc1 | inactive | –
94 | N#Cc1ccc(O)cc1 | inactive | –
95 | O=C(O)C1C(C(=O)O)C2(Cl)C(Cl)=C(Cl)C1(Cl)C2(Cl)Cl (stereo not drawn) | inactive | –
96 | CC(O)C#N (stereo not drawn) | inactive | –
97 | CCN(CC)c1ccccc1 | inactive | –
98 | CC(C)Nc1ccc(Nc2ccccc2)cc1 | inactive | –
99 | OCC1CO1 (stereo not drawn) | inactive | –
100 | CCCCC(CC)COP(=O)(Oc1ccccc1)Oc1ccccc1 (stereo not drawn) | inactive | –
101 | CCCCCCCc1ccc(O)cc1 | inactive | –
102 | ClC(Cl)c1ccccc1 | inactive | –
103 | COP(N)(=S)OC | inactive | –
104 | CCCCN(CCCC)N=O | inactive | –
105 | CC(C)(C)N(NC(=O)c1ccc(Cl)cc1)C(=O)c1ccccc1 | inactive | –
106 | O=P(Oc1ccccc1)(Oc1ccccc1)Oc1ccccc1 | inactive | –
107 | CCNc1nc(Cl)nc(NC(C)(C)C)n1 | inactive | –
108 | O=NN1CCCC1 | inactive | –
